According to PubChem BioAssay AID488845 (National Center for Advancing Translational Sciences (NCATS), 2010):
The source made the active and inactive calls. Calls come from the whole dose curve; as a rule, active = well fitted curve in the direction sought with a large enough effect; inactive = no such curve, though single readings can be large or run the other way.

molecular target: Lysosomal acid glucosylceramidase (Homo sapiens) (UniProt P04062); experiment: qHTS Assay for Inhibitors and Activators of N370S glucocerebrosidase as a Potential Chaperone Treatment of Gaucher Disease: Primary Screen Confirmation Using LC/MS; conditions: N370S GC spleen homogenate, 4MU-glucoside, LC/MS detection
Description: NIH Chemical Genomics Center [NCGC] NIH Molecular Libraries Probe Production Centers Network [MLPCN] MLPCN Grant: MH086442-01 Assay Submitter (PI): Wei Zheng Glucocerebrosidase (GC) catalyzes the hydrolysis of beta-glucocerebroside to glucose and ceramide in lysosomes. Mutations in the glucocerebrosidase gene result in Gaucher disease, an autosomal recessive lysosomal storage disorder. Many of the mutations encountered in patients with Gaucher disease are missense alterations that may cause misfolding, decreased stability and/or mistrafficking of this lysosomal protein. […] These inhibitors include iminosugar analogs and three non-iminosugar inhibitors identified from a previous HTS of 62,000 compounds with the wild type recombinant enzyme. However, the enhancement of enzyme activity by the chaperone action of an enzyme inhibitor must be balanced against the direct inhibition of the enzyme. An enzyme activator could also function as a chaperone by binding to the enzyme and helping to correct its misfolding and mistrafficking. While activators for GC have not yet been identified, they may have better therapeutic potential than inhibitors. Therefore the discovery and development of chemical activators may provide a new strategy for the chaperone therapy. We have optimized a new assay using N370S mutant GC derived from the spleen of a Gaucher patient. […] In addition, the MLPCN compound library has expanded, which increases the chance of finding new and better probes. This assay uses liquid chromatography linked to a mass spectrometer to assess the ability of glucocerebrosidase in the spleen homogenate to cleave either 4-methylumbelliferyl-beta-D-glucopyranoside substrate or a labeled version of the natural substrate, glucosylceramide.
NCGC Assay Protocol Summary: This is a fluorogenic enzyme assay with 4-methylumbelliferyl-beta-D-glucopyranoside as the substrate and N370S glucocerebrosidase from human spleen homogenate as the enzyme preparation. Upon the hydrolysis of this fluorogenic substrate, the resulting product, […] which can be detected by a standard fluorescence plate reader. Data were normalized to the controls for basal activity (without enzyme) and 100% activity (with enzyme). The AC50 values were determined from concentration-response data modeled with the standard Hill equation. Assay buffer: 50 mM citric acid (titrated with potassium phosphate to pH 5.0), 100 mM potassium chloride, 10 mM sodium chloride, 1 mM magnesium chloride, 0.01% Tween-20. […] Compounds were monitored using fluorescence detection with an excitation wavelength of […]. […]

Sequence of Lysosomal acid glucosylceramidase (Homo sapiens) (P04062 whole entry N409S): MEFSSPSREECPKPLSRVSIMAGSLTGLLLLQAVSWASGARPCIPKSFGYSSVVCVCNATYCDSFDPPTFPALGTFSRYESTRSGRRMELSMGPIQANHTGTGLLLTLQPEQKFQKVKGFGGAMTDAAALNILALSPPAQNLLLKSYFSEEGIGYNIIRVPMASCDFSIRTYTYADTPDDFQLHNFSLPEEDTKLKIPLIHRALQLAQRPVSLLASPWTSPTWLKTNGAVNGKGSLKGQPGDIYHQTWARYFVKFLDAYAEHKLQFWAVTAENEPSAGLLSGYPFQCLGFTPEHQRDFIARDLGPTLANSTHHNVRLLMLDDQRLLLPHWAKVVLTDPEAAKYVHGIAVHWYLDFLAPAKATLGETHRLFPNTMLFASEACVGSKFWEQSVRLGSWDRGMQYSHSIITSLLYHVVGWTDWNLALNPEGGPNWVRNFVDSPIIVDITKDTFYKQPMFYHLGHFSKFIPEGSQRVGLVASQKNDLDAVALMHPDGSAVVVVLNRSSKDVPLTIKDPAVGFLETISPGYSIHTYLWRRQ

Potency, active:
O=C(Nc1ccccc1Sc1ccccc1)c1cnn2c1NC(=C1CC1)C=C2C(F)F 3000 nM
Cc1cc(C)n2ncc(C(=O)Nc3ccc(Br)cc3)c2n1 1190 nM
C#Cc1ccc(NC(=O)c2cnn3c(C)cc(C)nc23)cc1 3730 nM
Cc1cc(C)n2ncc(C(=O)Nc3ccc(C(F)(F)F)cc3)c2n1 1340 nM
